Compound activity: PubChem, National Center for Advancing Translational Sciences (NCATS)
In the library only some 2.8% were active in any assay of this set; here they are far more common.
LDHA block: inhibitors of human lactate dehydrogenase A; AID 1347041; 0.15% of 480,000 active; activity change, % (values are at about 110 or 230 µM); purified LDHA, NADH/diaphorase-resazurin fluorescence; active compounds read low; P00338; in the data active = activity change below about -30%; inconclusive = mostly about -25% to -30%;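 note: plate controls were DMSO wells for no effect and wells without enzyme for full effect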
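Human LDH5 at 2 nM final in Tris HCl pH 7.4 with 0.06 mM NADH and 0.2 mM pyruvate, reacted 5 minutes at room temperature. Remaining NADH coupled via diaphorase/resazurin; resorufin fluorescence read at 0 and 20 minutes, normalized to enzyme-free and DMSO wells.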
D3 ag: agonists of human D3 dopamine receptor | 0.58% of 410,000 active | P35462 | AID 652048 | max activation, % | D3R DiscoveRx beta-arrestin cells, luminescence, 90 min; in the data active = max activation above about 30%; note: 0% is about no effect
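Cells at 1500/well, incubated overnight, then treated with pinned compounds (dopamine as control) for 90 min at 37 degrees C. DiscoveRx reagent added for 30 - 60 minutes at room temperature; luminescence read.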
RGS4 inh: inhibitors of human regulator of G protein signaling 4. 0.039% of 390,000 active. P49798. Potency, µM (titrated, usually from 114 µM), inactives show at the highest dose activity change, negative = inhibition, most hits filed as inhibitors. Transcreener GDP fluorescence polarization, RGS4-accelerated GTP hydrolysis; active = well fitted inhibition curve with a large enough effect; inconclusive = small, poorly fitted or top-dose-only effect; inactive = no such curve, though single readings can be large or run the other way; note: potency is the fitted concentration of half-maximal effect; % is set by controls: 0 for no effect and ±100 for the full control effect; nearly all actives have a fitted effect of over 75% in size
Target sequence (P49798 whole entry, looked up): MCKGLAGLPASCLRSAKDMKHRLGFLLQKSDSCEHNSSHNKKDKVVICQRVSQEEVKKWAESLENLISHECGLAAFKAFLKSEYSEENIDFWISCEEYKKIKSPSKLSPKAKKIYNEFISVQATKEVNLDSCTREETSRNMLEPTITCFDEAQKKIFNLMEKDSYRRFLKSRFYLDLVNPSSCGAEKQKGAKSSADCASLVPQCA
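MLSMR compounds (23 nl, pin-transferred) preincubated 10 min at room temperature with a 500nM (2x) first reagent, then RGS4 at 900nM (2x) plus Transcreener GDP mix added; fluorescence polarization (620/688 nm) read before and after 90 min at 30 °C.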
pAkt inh: inhibitors of Akt phosphorylation; Neuro2A IGF-stimulated pAkt S473 HTRF, 20 min; active compounds read low; activity change, % for hits at 50 µM; 0.32% of 360,000 active; AID 651550; in the data active = activity change below about -80%; inconclusive = mostly about -51% to -80%; note: % is set by controls: 0 for no effect and ±100 for the full control effect
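Neuro2A cells (4,500/well, DMEM with 0.5% FBS) were treated with compound at a single 50 µM final concentration, stimulated with 6 nM IGF for 20 min at 37 °C, and lysed. Phospho-Akt Ser473 was read by HTRF as 665/615 ratio ×10^4.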
PI4K2A block: PI4K2A (human) kinase inhibition. 0.13% of 420,000 active. purified PI4K2A, ADP-Glo luminescence, 1 h; active compounds read low. AID 1346378. Q9BTU6. activity change, negative = inhibition, % at 76.9 µM; in the data active = activity change below about -50%; inconclusive = mostly about -30% to -49%;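 note: -100% = wells without enzyme as full effect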
Target sequence (Q9BTU6 whole entry, looked up): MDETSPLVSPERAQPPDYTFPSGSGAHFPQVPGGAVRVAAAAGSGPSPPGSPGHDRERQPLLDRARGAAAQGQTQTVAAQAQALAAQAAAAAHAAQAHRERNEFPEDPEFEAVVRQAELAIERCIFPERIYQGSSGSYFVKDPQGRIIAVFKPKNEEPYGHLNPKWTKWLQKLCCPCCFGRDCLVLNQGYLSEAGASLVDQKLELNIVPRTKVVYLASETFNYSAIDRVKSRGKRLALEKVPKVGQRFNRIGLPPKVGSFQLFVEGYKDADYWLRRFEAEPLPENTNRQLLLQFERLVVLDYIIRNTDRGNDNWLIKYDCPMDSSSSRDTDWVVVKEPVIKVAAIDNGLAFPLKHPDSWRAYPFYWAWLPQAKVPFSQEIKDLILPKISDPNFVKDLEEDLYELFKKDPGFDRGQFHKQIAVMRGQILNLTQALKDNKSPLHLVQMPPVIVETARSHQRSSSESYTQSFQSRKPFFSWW
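ADP-Glo luminescence measured ADP generated by PI4K2A enzyme (4 ug/mL before mixing) with 1.2 mM PI substrate (pre-mix) and 300 microM ATP (pre-mix). Tris pH7.5 buffer with MgCl2, Triton X-100; 1 h reaction at ambient temperature.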
DRD3 antagonist: blocks the human D3 dopamine receptor; P35462; D3R cells, DiscoveRx beta-arrestin luminescence, antagonist mode; active compounds read low; 2.5% of 360,000 active; max response, negative = inhibition, %; in the data active = max response below about -50%; inconclusive = no clear call, values can overlap the other calls; note: % is set by controls: 0 for no effect and ±100 for the full control effect
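Cells plated overnight at 1500 cells/well, then exposed to library compounds with dopamine controls for 90 minutes at 37 degrees C. DiscoveRx reagent added for 30–60 minutes at room temperature; luminescence read, quantitative HTS format.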
* = called active by the depositor; i = inactive; ? = inconclusive; · = no result given; ! = not confirmed by another sample; [ ] = another dose, or the depositor's remark.

SMILES | LDHA block | D3 ag | RGS4 inh | pAkt inh | PI4K2A block | DRD3 antagonist
CCCCN(Cc1ccccc1)C1CCN(Cc2ccccc2)CC1 | -1.8 | -23.1 | -12.6% | i | -0.3 | -76.2*
Cc1ccccc1-c1nc(-c2ccccn2)no1 | 0.1 | -8.8 | -6.3% | i | -50.8* | -22.8
Cc1cc(C)c2c(c1)C(=O)c1ccccc1-2 | 17.9 | · | · | · | · | ·
Fc1ccccc1N1CCN(Cc2ncc(-c3ccc(Cl)cc3)o2)CC1 | -14.1 | · | · | · | · | ·
Cc1ccccc1N1C(=O)c2sc3nc4c(c(=O)n3c2C1=O)CCC4 | 1.7 | -3.1 | -19.2% | i | 3.4 | -57.2*
CC1CCN(CCCn2c(=S)[nH]c3ccc(N4CCOCC4)cc3c2=O)CC1 | 2.7 | -54.8 | -23.2% | i | 2.4 | -80.9*
O=C(CSc1nnnn1Cc1ccccc1)c1ccccc1 | -7.2 | -2.0 | -19.4% | i | 2.1 | -57.8*
O=C(CCS(=O)(=O)c1ccc(Br)s1)NCc1cccs1 | -8.1 | -2.4 | -15.0% | -82.0%* | 3.6 | 7.2
Cc1cc2nc(C(C)(C)C)c(Cc3ccccc3)n2c(C)c1Br | -11.6 | -20.6 | · | i | 1.1 | -97.1*
COC(=O)c1ccsc1NC(=O)CCS(=O)(=O)c1ccccc1 | -1.1 | 1.7 | -24.0% | i | 4.9 | 10.1
CCC(C(=O)NCc1ccccc1)n1nc(C)c2sc3ccccc3c2c1=O (centres undefined) | 1.1 | -10.6 | -14.4% | · | -4.0 | ·
Clc1ccc(SCCCN2CCCCC2)cc1 | -18.0 | -17.5 | 18.3% | i | 5.6 | -80.1*
COc1ccc(C(=O)NCCN2CCN(C(=O)c3ccc(OC)cc3)CC2)cc1 | 1.5 | -14.5 | -5.4% | i | 3.3 | -83.5*
CCOC(=O)/C=C(\C)Sc1cc(=O)oc2ccccc12 | -4.9 | -0.3 | -11.6%[56.9 µM] | i | 1.3 | -25.5
O=C1NC[C@H](CCCCN2CCN(Cc3ccccc3)C(=O)C2=O)N(CCC2CCCCC2)C1=O | -0.1 | 32.7* | · | i | -2.1 | -26.8
COC(=O)c1ccsc1NC(=O)CS(=O)(=O)c1ccccc1 | -4.7 | -14.7 | -3.7% | i | -0.2 | -101.8*
CCCNC(=S)NC1CC2CCCC(C1)N2Cc1ccccc1OC (centres undefined) | -7.5 | -3.1 | · | i | -4.7 | -10.7
S=c1[nH]nc(-c2ccccc2)n1CC1CCCO1 (centres undefined) | 0.8 | -1.8 | -35.7% | -99.4%* | -5.8 | -25.8
CC(O)c1ccc(-c2ccc(CNCc3ccco3)o2)cc1 (centres undefined) | 3.0 | · | · | · | · | ·
Clc1ccc(OCCCN2CCCCC2)c(Br)c1 | -20.1 | -10.1 | 5.9% | i | 2.8 | -68.3*
S=c1[nH]nc(-c2ccco2)n1-c1ccccc1Cl | -5.4 | -13.3 | -14.0% | i | 1.7 | -29.4
N#Cc1nc(COc2ccc(Br)cc2)oc1N1CCCCC1 | -2.9 | · | · | · | · | ·
Cc1nn(Cc2ccccc2Cl)c2sc(C(=O)Nc3nccs3)cc12 | -0.2 | 31.8* | -28.3% | i | -4.8 | -9.1
Cc1cccc(NC(=O)CC(C)(C)CC(=O)O)c1C | 4.6 | · | · | · | · | ·
Cc1cccc(C(=O)NC2CCC(C(F)(F)F)CC2)n1 (centres undefined) | 2.7 | · | · | · | · | ·
SMILES | LDHA block | D3 ag | RGS4 inh | pAkt inh | PI4K2A block | DRD3 antagonist
Cc1ccc(NC(=O)CCN2CCC(Cc3ccccc3)CC2)cc1 | -4.1 | -17.3 | -5.8% | i | 4.5 | -53.2*
CC(C)(C)c1ccc(OCCN2CCCC2)cc1 | -15.3 | -20.4 | -6.1% | · | 7.2 | -93.5*
Cc1cc(C)cc(N(CC(=O)Nc2c(C)cc(C)cc2C)S(=O)(=O)c2c(C)nn(C)c2C)c1 | -1.0 | 77.6* | -8.5% | · | -0.6 | ·
CC(=O)/C(C(=N)N1CCN(Cc2ccccc2)CC1)=C(\C)O | 1.1 | -19.5 | -53.3% | i | -5.7 | -54.3*
CCOc1ccc(CCNC(=O)c2cc3c(-c4cccc(OC)c4)nn(C)c3s2)cc1OCC | -9.8 | 15.7 | -7.6% | · | -3.2 | ·
OC(CSc1c(Cl)cccc1Cl)CN1CCN(c2ccc(F)cc2)CC1 (centres undefined) | 7.1 | -39.1 | 6.0% | i | 2.4 | -88.6*
O=C1C(Cc2ccccc2)Nc2ncnc(N3CCN(c4ccccc4)CC3)c2N1Cc1ccc(Cl)cc1 (centres undefined) | -13.8 | -44.9 | 5.7% | i | 1.8 | -128.1*
Cn1nc(C(=O)OCCOc2cccc(Cl)c2)c2ccccc2c1=O | 6.7 | · | · | · | · | ·
O=C(c1cccs1)N1CCc2c([nH]c3ccccc23)C1c1ccc(Cl)cc1 (centres undefined) | -2.2 | -5.7 | -17.8% | i | 5.9 | -53.4*
C[C@H]1C(c2ccc(F)cc2)=NN(c2ccccc2)[C@@H]1CO | 0.5 | 35.5* | -6.0% | i | 8.0 | 9.7
COc1ccc(C(CNC(=O)Cc2ccccc2)N2CCCCC2)cc1 (centres undefined) | -5.2 | -33.7 | 1.1% | i | -0.4 | -19.1
CC(=O)n1cc([C@H]2C=C(C(=O)N3CCN(Cc4ccccc4)CC3)O[C@@H](OCCCCO)C2)c2ccccc21 | 4.7 | 10.9 | 2.0% | i | -2.5 | 0.0
CCOc1ccc2[nH]c(=O)c(CN(Cc3cccs3)Cc3nnnn3C(C)(C)CC)cc2c1 | -3.3 | 31.4* | 20.9% | i | -1.4 | 20.5
COc1ccc(NC(=O)CCN2CCN(C/C=C/c3ccccc3)CC2)cc1 | 0.9 | -9.0 | 5.2% | i | -1.1 | -11.7
O=C(c1ccc(F)cc1)c1ccc(CN2C(=O)c3ccccc3C2=O)o1 | -5.9 | -2.8 | -2.5% | i | 1.4 | 1.2
CCn1c(SCC(=O)NCc2ccc3c(c2)OCO3)nnc1-c1cccs1 | -2.6 | -12.2 | 26.6% | -96.0%* | -0.8 | -21.6
CCC1(c2ccccc2)NC(=O)N(NC(=O)c2nn(-c3ccccc3)c(=O)c3ccccc23)C1=O (centres undefined) | -4.4 | · | · | · | · | ·
Cn1c(SCC(=O)NC2CCCC2)nnc1-c1ccc(Cl)cc1 | -12.5 | · | · | · | · | ·
COc1ccc(/C=C2/N=C(c3ccc(Cl)cc3Cl)NC2=O)cc1OC | 9.8 | · | · | · | · | ·
CCOC(=O)COc1cc2c(C(=O)OCC)c(C)oc2cc1Br | 3.0 | 34.7* | -0.7% | i | -7.9 | -5.9
CCOC(=O)c1cccc(NC(=O)c2nc3ccccc3nc2N2CCCC2)c1 | 9.8 | · | · | · | · | ·
Cc1nn(CC(=O)NCCCN2CCC(Cc3ccccc3)CC2)c(=O)c2cc(-c3ccccc3)nn12 | -4.7 | 2.6 | 19.4% | i | -1.7 | -87.8*
COc1ccc(NC(=O)c2cnn3c2NC(C(=O)O)=CC3/C=C/c2ccccc2)cc1Cl (centres undefined) | -0.8 | · | · | · | · | ·
c1cc[n+](CCC[n+]2ccccc2)cc1 | -31.0*! | -0.7 | -15.3% | i | 6.7 | -2.0
